Measurements as given in PubChem BioAssay (Tox21).
“And” between values parts separate entries of the source, which are not always exact repeats. Equal values may be shown once. Records with an inconclusive call do not appear. A number with no mark means an inactive call. The source made the active and inactive calls. The call rests on the fitted dose curve; in most records, active means well fitted curve in the direction sought with a large enough effect in the repeat runs; inconclusive means weak or mixed curves; inactive means no such curve, though single readings can be large; an effect the other way counts as inactive or inconclusive.

target: Cytochrome P450 1A2 (Homo sapiens) (UniProt P05177); assay: Cytochrome P450 Family 1 Subfamily A Member 2 (CYP1A2) small molecule antagonists: luciferase reporter qHTS assay (AID 1671199); details: P450-Glo CYP1A2 enzyme, luciferin luminescence, 1 h; series mostly up to 115 µM; activity change, negative = inhibition: at the top concentration; further: potency means the concentration at half of the fitted maximal effect
How it was run: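 Room-temperature CYP1A2 reaction with proluciferin substrate: compounds added from DMSO, 10 min preincubation, NADPH regeneration for 1 h. Luciferin detection reagent then added; luminescence recorded as RLU.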
Further: nearly all actives have a fitted effect of over 50% in size.
On the % scale 0 is the no-effect control and ±100 the full control effect.

Sequence of Cytochrome P450 1A2 (Homo sapiens) (P05177 whole entry, looked up): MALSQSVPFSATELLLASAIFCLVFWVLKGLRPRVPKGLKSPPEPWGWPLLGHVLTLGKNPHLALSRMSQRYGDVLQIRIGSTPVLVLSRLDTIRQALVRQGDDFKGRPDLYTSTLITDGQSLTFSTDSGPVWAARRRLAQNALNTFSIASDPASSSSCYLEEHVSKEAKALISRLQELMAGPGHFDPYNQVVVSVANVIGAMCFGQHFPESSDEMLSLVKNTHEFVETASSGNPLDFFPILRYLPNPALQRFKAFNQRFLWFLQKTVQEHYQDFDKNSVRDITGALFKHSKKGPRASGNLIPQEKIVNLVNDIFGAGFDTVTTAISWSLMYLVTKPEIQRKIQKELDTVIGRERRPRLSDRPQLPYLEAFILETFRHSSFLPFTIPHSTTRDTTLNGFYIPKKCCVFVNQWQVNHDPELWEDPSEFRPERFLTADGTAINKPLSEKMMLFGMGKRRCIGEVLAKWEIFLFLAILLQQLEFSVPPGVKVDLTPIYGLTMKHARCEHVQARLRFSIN

SMILES | activity change, negative = inhibition | Potency
CCCCNP(N)(N)=S | -21.9% | 
c1cc2ccc3cccc4ccc(c1)c2c34 |  | 0.564 µM (active)
Clc1cc(C(Cl)(Cl)Cl)cnc1Cl |  | 7.96 µM (active)
CC1(C)[C@H](C=C(Cl)Cl)[C@@H]1C(=O)O[C@@H](C#N)c1cccc(Oc2ccccc2)c1 | -16.1% | 
Nc1nc(N)nc(N)n1 |  | 31.8 µM (active)
CCOS(C)(=O)=O | -10.5% | 
O=C(CBr)OCc1ccccc1 | -17.4% | 
Cc1ccc(N)cc1C |  | 4.52 µM (active)
CC[C@H]1C[C@H]2[C@@H]3CCC4=CC(=O)CC[C@@H]4[C@H]3CC[C@]2(C)[C@H]1O | -27.5% [at 53 µM] | 
O=Cc1ccc2c(c1)OCO2 |  | 31.3 µM (active)
COC(=O)C(Br)CBr (stereo not drawn) |  | 35.6 µM (active)
C=COC(C)=O |  | 41.3 µM (active)
CO/N=C(/C(=O)OC)c1ccccc1COc1ccccc1C |  | 20 µM (active)
CC(C)O.CC(C)O.OCCN(CCO)CCO.OCCN(CCO)CCO.[Ti] | -11.8% | 
CCOP(=S)(OCC)Oc1nc(Cl)c(Cl)cc1Cl |  | 2.53 µM (active) and 3.56 µM (active)
ClP(Cl)(Cl)(Cl)Cl | -4.42% | 
CC(=O)NC1CCSC1=O (stereo not drawn) | 0.172% [at 53 µM] | 
CCOC(=O)COc1cc(-c2nn(C)c(OC(F)F)c2Cl)c(F)cc1Cl |  | 1.78 µM (active)
COP(=O)(OC)O/C(=C/Cl)c1cc(Cl)c(Cl)cc1Cl |  | 2.66 µM (active)
C=CC[C@]1(O)CC[C@H]2[C@@H]3CCC4=CC(=O)CCC4=C3C=C[C@@]21C | 13.2% [at 53 µM] | 
O=C(O)c1ccccc1C(=O)Nc1cccc2ccccc12 |  | 12.6 µM (active)
CC1(C)CCC(Cc2ccc(Cl)cc2)C1(O)Cn1cncn1 (stereo not drawn) |  | 39.9 µM (active)
COC(=O)c1cncn1C(C)c1ccccc1 (stereo not drawn) | 5.91% [at 53 µM] | 
Cc1cc(=O)[nH]o1 | -21.6% | 
Cn1cc[n+](C)c1 (tested in a mixture with another compound) | -9.07% | 

target: Voltage-gated inwardly rectifying potassium channel KCNH2 (Homo sapiens) (UniProt Q12809); assay: Human Ether-a-go-go-Related Gene (hERG) channel small molecule antagonists: fluorescence cell-based qHTS assay (AID 1671200); details: hERG-U2OS cells, FluxOR thallium flux fluorescence; series mostly up to 76.8 µM; activity change, negative = inhibition: at the top concentration;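 further: hERG-expressing U2OS cells given a thallium stimulus after FluxOR II dye loading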
How it was run: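 Read-out: thallium influx as a surrogate for potassium, tracked as fluorescence (480 nm ex/540 nm em) every second for 2 min after Stimulus Buffer addition in dye-loaded hERG-U2OS cells.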

Sequence of Voltage-gated inwardly rectifying potassium channel KCNH2 (Homo sapiens) (Q12809 whole entry, looked up): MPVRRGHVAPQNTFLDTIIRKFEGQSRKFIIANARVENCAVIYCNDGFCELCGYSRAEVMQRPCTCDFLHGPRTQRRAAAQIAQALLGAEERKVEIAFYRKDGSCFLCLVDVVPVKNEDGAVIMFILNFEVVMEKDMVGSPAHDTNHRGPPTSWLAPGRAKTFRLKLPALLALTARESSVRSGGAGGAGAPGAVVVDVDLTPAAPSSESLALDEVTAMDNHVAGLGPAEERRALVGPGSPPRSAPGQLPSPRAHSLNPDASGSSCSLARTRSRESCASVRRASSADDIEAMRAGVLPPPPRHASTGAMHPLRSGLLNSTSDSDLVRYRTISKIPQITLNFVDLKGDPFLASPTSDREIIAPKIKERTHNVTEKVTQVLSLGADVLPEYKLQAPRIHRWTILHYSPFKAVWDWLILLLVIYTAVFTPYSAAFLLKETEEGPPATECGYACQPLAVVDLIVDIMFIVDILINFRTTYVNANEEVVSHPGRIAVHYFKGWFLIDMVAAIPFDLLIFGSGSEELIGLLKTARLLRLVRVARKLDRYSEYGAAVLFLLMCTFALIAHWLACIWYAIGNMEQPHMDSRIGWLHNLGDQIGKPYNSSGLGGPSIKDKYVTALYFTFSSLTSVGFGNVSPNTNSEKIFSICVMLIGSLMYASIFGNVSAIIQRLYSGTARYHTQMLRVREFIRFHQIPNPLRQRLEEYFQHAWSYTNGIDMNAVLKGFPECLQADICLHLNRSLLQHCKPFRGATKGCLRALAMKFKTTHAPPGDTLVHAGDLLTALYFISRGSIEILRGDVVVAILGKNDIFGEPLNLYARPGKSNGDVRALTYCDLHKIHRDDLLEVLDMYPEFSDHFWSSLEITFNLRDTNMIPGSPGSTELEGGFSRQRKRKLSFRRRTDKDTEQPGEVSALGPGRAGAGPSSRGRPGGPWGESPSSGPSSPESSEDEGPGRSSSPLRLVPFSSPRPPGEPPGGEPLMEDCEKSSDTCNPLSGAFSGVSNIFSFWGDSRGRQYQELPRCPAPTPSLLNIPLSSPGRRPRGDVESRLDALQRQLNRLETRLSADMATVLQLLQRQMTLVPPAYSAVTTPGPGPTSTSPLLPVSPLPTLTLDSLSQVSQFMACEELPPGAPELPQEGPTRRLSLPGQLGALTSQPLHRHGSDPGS

SMILES | activity change, negative = inhibition
CCCCNP(N)(N)=S | 3.76%
c1cc2ccc3cccc4ccc(c1)c2c34 | 49.2%
C=CC(C)=O | 7.82%
Clc1cc(C(Cl)(Cl)Cl)cnc1Cl | -0.541%
C/C=C/C=O | 3.42%
CC1(C)[C@H](C=C(Cl)Cl)[C@@H]1C(=O)O[C@@H](C#N)c1cccc(Oc2ccccc2)c1 | -20.6%
Nc1nc(N)nc(N)n1 | -2.58%
CCOS(C)(=O)=O | -1.15%
O=C(CBr)OCc1ccccc1 | -0.753%
O=S(=O)(O)C(F)(F)C(F)(F)C(F)(F)C(F)(F)F | 5.94%
Cc1ccc(N)cc1C | 0.764%
CC[C@H]1C[C@H]2[C@@H]3CCC4=CC(=O)CC[C@@H]4[C@H]3CC[C@]2(C)[C@H]1O | -18.5% [at 35.3 µM]
O=Cc1ccc2c(c1)OCO2 | 7.19%
COC(=O)C(Br)CBr (stereo not drawn) | 0.414%
C=COC(C)=O | -1.23%
CC1C(=O)C[C@]2(C(C)C)C[C@H]12 (stereo partly drawn) | -1.13%
Brc1ccccc1 | 1.6%
CO/N=C(/C(=O)OC)c1ccccc1COc1ccccc1C | -9.89%
